This is an account of results in PMC13541613, “GHT-SELEX demonstrates unexpectedly high intrinsic sequence specificity and complex DNA binding of many human transcription factors”.

Assay in all cases: HT-SELEX; 20 mM HEPES pH 7, 140 mM KCl, 5 mM NaCl, 1 mM K2HPO4, 2 mM MgSO4, 100 uM EGTA, ZnSO4, 0.1% Tween20; room temperature, 1 h; high values mean tight binding
Common to all, as to conditions: protein: ivt; tags: eGFP (N-terminal); dsDNA, one strand shown

For one assay, the target named is ZNF721 full-length (Homo sapiens, UniProt Q8TF20-2 1-923). Summed up: (§1)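 In HEPES/KCl low-stringency buffer with Tween20, a bead-immobilised tagged transcription factor (full-length or DNA-binding-domain fragment, from HEK293 lysate or cell-free extract) was incubated with a randomized 40-base DNA library for 1 h at room temperature. DNA retained after washing was heat-eluted, amplified by PCR over successive cycles and Illumina-sequenced, giving ~3 million 60 bp reads per sample. The reported binding signal, a relative k-mer count in those selected reads, rises with tighter binding.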

A further assay deals with ZNF721 DBD1 (Homo sapiens, UniProt Q8TF20-2 29-461). Summed up: as §1
A further assay addresses ZNF721 DBD2 (Homo sapiens, UniProt Q8TF20-2 395-923). The method, boiled down:
as §1

Chain of ZNF721 DBD2 (Q8TF20 383-911): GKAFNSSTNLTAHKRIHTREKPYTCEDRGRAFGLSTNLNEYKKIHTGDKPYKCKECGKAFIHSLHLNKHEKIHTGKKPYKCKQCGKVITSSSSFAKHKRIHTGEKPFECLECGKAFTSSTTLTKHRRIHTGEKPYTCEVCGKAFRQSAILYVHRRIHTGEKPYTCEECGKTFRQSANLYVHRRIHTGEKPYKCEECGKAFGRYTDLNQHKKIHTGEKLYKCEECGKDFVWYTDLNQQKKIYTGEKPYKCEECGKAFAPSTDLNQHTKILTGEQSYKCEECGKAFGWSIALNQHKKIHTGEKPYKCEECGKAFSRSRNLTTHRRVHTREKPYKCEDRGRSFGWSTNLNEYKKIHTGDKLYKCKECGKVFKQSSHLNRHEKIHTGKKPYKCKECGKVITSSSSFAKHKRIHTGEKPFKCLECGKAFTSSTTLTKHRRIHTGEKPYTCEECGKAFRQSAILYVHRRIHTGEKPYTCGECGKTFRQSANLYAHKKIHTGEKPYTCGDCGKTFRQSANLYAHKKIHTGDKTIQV
Chain of ZNF721 full-length (Q8TF20 other isoform, or with tags, fused parts or gaps): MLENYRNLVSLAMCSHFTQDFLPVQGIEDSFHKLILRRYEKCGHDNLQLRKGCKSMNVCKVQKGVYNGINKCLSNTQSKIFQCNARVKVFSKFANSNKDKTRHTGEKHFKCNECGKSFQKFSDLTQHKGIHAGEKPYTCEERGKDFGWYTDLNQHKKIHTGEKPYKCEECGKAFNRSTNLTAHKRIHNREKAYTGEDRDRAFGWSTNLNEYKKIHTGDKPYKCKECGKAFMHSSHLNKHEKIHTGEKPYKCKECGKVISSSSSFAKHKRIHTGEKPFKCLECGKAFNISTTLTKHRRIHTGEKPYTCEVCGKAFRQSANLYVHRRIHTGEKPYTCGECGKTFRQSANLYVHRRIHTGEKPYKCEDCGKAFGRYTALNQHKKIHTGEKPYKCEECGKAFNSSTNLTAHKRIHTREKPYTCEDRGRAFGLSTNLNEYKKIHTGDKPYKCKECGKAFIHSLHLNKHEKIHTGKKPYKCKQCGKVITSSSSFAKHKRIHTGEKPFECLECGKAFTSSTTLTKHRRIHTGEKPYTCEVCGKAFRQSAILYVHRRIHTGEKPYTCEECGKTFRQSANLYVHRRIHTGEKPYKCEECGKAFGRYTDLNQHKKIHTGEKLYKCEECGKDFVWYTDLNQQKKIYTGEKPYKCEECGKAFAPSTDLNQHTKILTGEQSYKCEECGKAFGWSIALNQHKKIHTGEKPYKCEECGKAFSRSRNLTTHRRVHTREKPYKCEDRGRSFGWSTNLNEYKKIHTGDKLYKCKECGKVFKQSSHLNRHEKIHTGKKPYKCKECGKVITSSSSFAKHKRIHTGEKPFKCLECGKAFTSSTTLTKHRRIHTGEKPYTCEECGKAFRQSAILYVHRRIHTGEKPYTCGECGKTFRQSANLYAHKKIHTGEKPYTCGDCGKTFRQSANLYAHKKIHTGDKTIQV
Chain of ZNF721 DBD1 (Q8TF20 17-449): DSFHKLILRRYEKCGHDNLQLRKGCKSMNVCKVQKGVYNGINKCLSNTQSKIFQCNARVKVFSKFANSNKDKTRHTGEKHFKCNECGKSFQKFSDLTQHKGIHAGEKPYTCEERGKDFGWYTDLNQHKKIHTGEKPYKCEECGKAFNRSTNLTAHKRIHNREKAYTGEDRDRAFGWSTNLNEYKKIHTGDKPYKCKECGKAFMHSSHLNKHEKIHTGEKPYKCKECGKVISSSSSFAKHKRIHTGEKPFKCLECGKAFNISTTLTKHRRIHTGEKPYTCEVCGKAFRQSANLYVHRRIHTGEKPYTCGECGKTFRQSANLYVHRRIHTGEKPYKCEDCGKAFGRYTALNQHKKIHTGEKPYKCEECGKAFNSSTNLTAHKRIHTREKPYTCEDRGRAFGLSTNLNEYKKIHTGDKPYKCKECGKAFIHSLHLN

In the case of AGCATATCCA, the binding signal was determined as 0.107 relative 10-mer count with ZNF721 full-length, 0.0108 relative 10-mer count in the assay with ZNF721 DBD1 and 0.102 relative 10-mer count in the assay with ZNF721 DBD2.
The like results for CCTCCACCCA were, in that order, 0.111 relative 10-mer count, 0.00505 relative 10-mer count and 0.00527 relative 10-mer count.
The like results for CACCCCACAC were, in that order, 0.138 relative 10-mer count, 0.0055 relative 10-mer count and 0.00875 relative 10-mer count.
Regarding ACCTCCCCAC, the figures for the binding signal with ZNF721 full-length, with ZNF721 DBD1 and with ZNF721 DBD2 were 0.108 relative 10-mer count, 0.00422 relative 10-mer count and 0.0036 relative 10-mer count, respectively.
On the same counts, the results for CCCACCCCAC are 0.354 relative 10-mer count, 0.0155 relative 10-mer count and 0.00863 relative 10-mer count.
Turning to AGCGTTTCCA, the results for the binding signal in the assay with ZNF721 full-length, with ZNF721 DBD1 and with ZNF721 DBD2 were 0.214 relative 10-mer count, 0.00252 relative 10-mer count and 0.459 relative 10-mer count, respectively.
The like results for CACCCCACCG were, in that order, 0.124 relative 10-mer count, 0.00459 relative 10-mer count and 0.00372 relative 10-mer count.
On the same counts, the results for ACCACCCCCA are 0.142 relative 10-mer count, 0.00505 relative 10-mer count and 0.00204 relative 10-mer count.
On to AAAAAGCAGT, for which the binding signal amounted to 0.497 relative 10-mer count in the assay with ZNF721 full-length, 0.0214 relative 10-mer count with ZNF721 DBD1 and 0.383 relative 10-mer count with ZNF721 DBD2.
On the same counts, the results for CCCCCGCACC are 0.146 relative 10-mer count, 0.00527 relative 10-mer count and 0.00419 relative 10-mer count.
The like results for CCCCTTCCCC were, in that order, 0.162 relative 10-mer count, 0.00702 relative 10-mer count and 0.00192 relative 10-mer count.
On the same counts, the results for CCCCCGCCCG are 0.109 relative 10-mer count, 0.00372 relative 10-mer count and 0.00192 relative 10-mer count.
Take AGTGTCTCCA: the binding signal with ZNF721 full-length was 0.147 relative 10-mer count; in the assay with ZNF721 DBD1 it was 0.0423 relative 10-mer count; in the assay with ZNF721 DBD2 it was 0.282 relative 10-mer count.
The like results for CCCCACCGCC were, in that order, 0.28 relative 10-mer count, 0.0114 relative 10-mer count and 0.00635 relative 10-mer count.
The like results for ACCGCCCCAC were, in that order, 0.103 relative 10-mer count, 0.0033 relative 10-mer count and 0.00252 relative 10-mer count.
On the same counts, the results for AAAGCAGCAT are 0.31 relative 10-mer count, 0.00202 relative 10-mer count and 0.366 relative 10-mer count.
For the sequence CCTCCCGCCC, the binding signal is 0.161 relative 10-mer count with ZNF721 full-length, 0.00656 relative 10-mer count with ZNF721 DBD1 and 0.00264 relative 10-mer count with ZNF721 DBD2.
On the same counts, the results for CCACCCCACC are 0.411 relative 10-mer count, 0.0178 relative 10-mer count and 0.00731 relative 10-mer count.
The like results for CCCATCCCCA were, in that order, 0.106 relative 10-mer count, 0.00472 relative 10-mer count and 0.00551 relative 10-mer count.
The like results for CCACAAAAAA were, in that order, 0.125 relative 10-mer count, 0.00615 relative 10-mer count and 0.0663 relative 10-mer count.
Take CACCCACCGC: the binding signal with ZNF721 full-length was found to be 0.103 relative 10-mer count; in the assay with ZNF721 DBD1 it was 0.00463 relative 10-mer count; with ZNF721 DBD2, 0.00455 relative 10-mer count.
The like results for ACCCCACCTC were, in that order, 0.104 relative 10-mer count, 0.00527 relative 10-mer count and 0.0024 relative 10-mer count.
The like results for CCGACCACCC were, in that order, 0.119 relative 10-mer count, 0.00495 relative 10-mer count and 0.00443 relative 10-mer count.
On the same counts, the results for AAAACAGTAT are 0.105 relative 10-mer count, 0.00124 relative 10-mer count and 0.155 relative 10-mer count.
On to CCCCCATCCC, for which the binding signal with ZNF721 full-length worked out at 0.173 relative 10-mer count; with ZNF721 DBD1, 0.00638 relative 10-mer count; in the assay with ZNF721 DBD2, 0.00384 relative 10-mer count.
The like results for CACCTCCCCA were, in that order, 0.115 relative 10-mer count, 0.00505 relative 10-mer count and 0.00348 relative 10-mer count.
Regarding ACCACCCCGC, the binding signal was 0.104 relative 10-mer count with ZNF721 full-length, 0.00358 relative 10-mer count with ZNF721 DBD1 and 0.00252 relative 10-mer count in the assay with ZNF721 DBD2.
The like results for CGCCCCCTCC were, in that order, 0.135 relative 10-mer count, 0.00605 relative 10-mer count and 0.00407 relative 10-mer count.
The like results for GGGGAGGGGA were, in that order, 0.125 relative 10-mer count, 0.00674 relative 10-mer count and 0.0036 relative 10-mer count.
In the case of ACCCCTCCAC, the binding signal with ZNF721 full-length was determined as 0.11 relative 10-mer count; with ZNF721 DBD1 it was 0.00472 relative 10-mer count; with ZNF721 DBD2, 0.00419 relative 10-mer count.
